Data: the supplement of paper PMC10849652
Targets with a hit are over-represented here; the source holds about 7,900 in all. About 0.6% of all pairs of compound and target were hits. Values without a mark were called inactive.

Experiments:
Experiment in all cases: log2 fold change, soluble protein after heating vs DMSO (PISA); higher = thermal stabilisation; K562 cells, 10 uM, 30 min; active = over 0.2 and 3.5 SD of the protein, either way, in both replicates (recomputed)
erlotinib = compound: C#Cc1cccc(Nc2ncnc3cc(OCCOC)c(OCCOC)cc23)c1 [erlotinib]
Summary of the method: (§1)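 Aliquots of K562 cells (2×10^6 cells/mL) treated with 10 μM compound for 30 min were heated for 3 min over 48°C-58°C. After pooling and extraction in PBS with 0.5% NP-40 at 4°C, soluble protein from a 21,000xg, 90 min spin was quantified by TMTpro 16plex LC-MS/MS with channel sums equalised. Thermal stability is expressed against control samples, from duplicates, as a log2 fold change.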

[1] = compound: C/C(=N\NC(=O)C1=CC(=CC=C1)S(=O)(=O)N2CCOCC2)/C3=C(C=CC(=C3)Cl)O
Summary of the method: as §1

[2] = compound: C1=CC(=C(C=C1Cl)C2=NC3=NC=CN=C3C(=N2)NC4=CC=NC=C4)F
Summary of the method: as §1

[3] = compound: C1=CC(=CC=C1C2=NC3=C(N2)C=C(C=C3)C(=O)N)OC4=CC=C(C=C4)Cl
Summary of the method: as §1

[4] = compound: C1=CC2=C(C=CC(=C2)/C=C\3/C(=O)NC(=NCC4=CC=CS4)S3)N=C1
Summary of the method: as §1

[5] = compound: C1=CC2=NC=CN=C2C=C1/C=C/3\C(=O)NC(=O)S3
Summary of the method: as §1

[6] = compound: C1=CC=C(C=C1)C2=NC(=C(N2)C3=CC=NC=C3)C4=CC(=C(C=C4)Cl)O
Summary of the method: as §1

[7] = compound: C1=CC=C2C(=C1)C3=NNC4=CC=CC(=C43)C2=O
Summary of the method: as §1

[8] = compound: C1CCN(C1)C(=O)NC2=CC=CC(=C2)NC3=NC=C(C(=N3)NCCC4=CN=CN4)Br
Summary of the method: as §1

[9] = compound: C1CN(CCC1(CC2=CC=C(C=C2)Cl)N)C3=NC=NC4=C3C=CN4
Summary of the method: as §1

IRAK-1-4 Inhibitor I = compound: C1COCCN1CCN2C3=CC=CC=C3N=C2NC(=O)C4=CC(=CC=C4)[N+](=O)[O-] [IRAK-1-4 Inhibitor I]
Summary of the method: as §1

ibrutinib = compound: C=CC(=O)N1CCC[C@@H](n2nc(-c3ccc(Oc4ccccc4)cc3)c3c(N)ncnc32)C1 [ibrutinib]
Summary of the method: as §1

[10] = compound: CC(=O)c1cnc2ccc(-c3cc(Cl)c(O)c(Cl)c3)nc2c1N[C@H]1CC[C@H](CN(C)C)CC1
Summary of the method: as §1

ralimetinib = compound: CC(C)(C)Cn1c(N)nc2ccc(-c3[nH]c(C(C)(C)C)nc3-c3ccc(F)cc3)nc21 [ralimetinib]
Summary of the method: as §1

[11] = compound: CC(C)(O)CC(=O)NCCn1ccc2ncnc(Nc3ccc(Oc4cccc(C(F)(F)F)c4)c(Cl)c3)c21
Summary of the method: as §1

[12] = compound: CC(C)C1=C2N=C(C=C(N2N=C1)NCC3=CC=CC=C3)NCCCCCCN
Summary of the method: as §1

[13] = compound: CC(C)C[C@@H](C=O)NC(=O)[C@H](CC(C)C)NC(=O)[C@H](CC(C)C)NC(=O)OCc1ccccc1
Summary of the method: as §1

pinometostat = compound: CC(C)N(C[C@H]1O[C@@H](n2cnc3c(N)ncnc32)[C@H](O)[C@@H]1O)[C@H]1C[C@@H](CCc2nc3cc(C(C)(C)C)ccc3[nH]2)C1 [pinometostat]
Summary of the method: as §1

[14] = compound: CC1=C(C(CC(=O)N1)C2=CC=C(C=C2)C(F)(F)F)C(=O)NC3=C(C=C4C(=C3)C=NN4)F
Summary of the method: as §1

[15] = compound: CC1=C(C2=C(C=C1)C(=O)C3=CC=CC=C3N2CCCN)C
Summary of the method: as §1

Chain of UniProt P56556 (P56556 whole entry, looked up): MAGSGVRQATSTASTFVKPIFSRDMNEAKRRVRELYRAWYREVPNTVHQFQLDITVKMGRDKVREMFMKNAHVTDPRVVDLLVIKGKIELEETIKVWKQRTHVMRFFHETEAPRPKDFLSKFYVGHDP
Chain of UniProt Q16621 (Q16621 whole entry, looked up): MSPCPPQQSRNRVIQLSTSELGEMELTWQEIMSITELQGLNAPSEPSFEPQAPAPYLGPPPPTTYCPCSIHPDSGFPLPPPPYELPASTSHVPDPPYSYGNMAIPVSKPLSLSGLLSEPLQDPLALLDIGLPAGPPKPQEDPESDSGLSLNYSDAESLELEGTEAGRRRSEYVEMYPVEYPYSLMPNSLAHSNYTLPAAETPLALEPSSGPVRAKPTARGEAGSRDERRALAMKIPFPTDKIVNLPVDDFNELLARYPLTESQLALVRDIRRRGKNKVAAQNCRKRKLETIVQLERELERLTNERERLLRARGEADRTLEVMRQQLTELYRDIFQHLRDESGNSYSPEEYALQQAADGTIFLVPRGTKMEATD
Chain of UniProt O75323 (O75323 whole entry, looked up): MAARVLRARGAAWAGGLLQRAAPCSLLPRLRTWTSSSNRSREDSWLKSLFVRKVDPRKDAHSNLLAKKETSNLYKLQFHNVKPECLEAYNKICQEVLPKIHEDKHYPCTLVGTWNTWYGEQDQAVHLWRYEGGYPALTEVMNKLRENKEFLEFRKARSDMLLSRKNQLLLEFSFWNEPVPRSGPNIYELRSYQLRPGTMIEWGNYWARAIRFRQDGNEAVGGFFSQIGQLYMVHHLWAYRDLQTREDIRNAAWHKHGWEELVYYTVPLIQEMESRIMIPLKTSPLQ
Chain of UniProt P68402 (P68402 whole entry, looked up): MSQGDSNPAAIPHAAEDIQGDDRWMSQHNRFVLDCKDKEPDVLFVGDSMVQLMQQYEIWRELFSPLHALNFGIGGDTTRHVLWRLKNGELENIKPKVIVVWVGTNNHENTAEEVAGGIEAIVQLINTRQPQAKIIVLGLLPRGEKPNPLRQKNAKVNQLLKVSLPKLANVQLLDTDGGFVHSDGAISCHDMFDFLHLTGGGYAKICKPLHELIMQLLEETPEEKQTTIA
Chain of UniProt Q9BZF1 (Q9BZF1 whole entry, looked up): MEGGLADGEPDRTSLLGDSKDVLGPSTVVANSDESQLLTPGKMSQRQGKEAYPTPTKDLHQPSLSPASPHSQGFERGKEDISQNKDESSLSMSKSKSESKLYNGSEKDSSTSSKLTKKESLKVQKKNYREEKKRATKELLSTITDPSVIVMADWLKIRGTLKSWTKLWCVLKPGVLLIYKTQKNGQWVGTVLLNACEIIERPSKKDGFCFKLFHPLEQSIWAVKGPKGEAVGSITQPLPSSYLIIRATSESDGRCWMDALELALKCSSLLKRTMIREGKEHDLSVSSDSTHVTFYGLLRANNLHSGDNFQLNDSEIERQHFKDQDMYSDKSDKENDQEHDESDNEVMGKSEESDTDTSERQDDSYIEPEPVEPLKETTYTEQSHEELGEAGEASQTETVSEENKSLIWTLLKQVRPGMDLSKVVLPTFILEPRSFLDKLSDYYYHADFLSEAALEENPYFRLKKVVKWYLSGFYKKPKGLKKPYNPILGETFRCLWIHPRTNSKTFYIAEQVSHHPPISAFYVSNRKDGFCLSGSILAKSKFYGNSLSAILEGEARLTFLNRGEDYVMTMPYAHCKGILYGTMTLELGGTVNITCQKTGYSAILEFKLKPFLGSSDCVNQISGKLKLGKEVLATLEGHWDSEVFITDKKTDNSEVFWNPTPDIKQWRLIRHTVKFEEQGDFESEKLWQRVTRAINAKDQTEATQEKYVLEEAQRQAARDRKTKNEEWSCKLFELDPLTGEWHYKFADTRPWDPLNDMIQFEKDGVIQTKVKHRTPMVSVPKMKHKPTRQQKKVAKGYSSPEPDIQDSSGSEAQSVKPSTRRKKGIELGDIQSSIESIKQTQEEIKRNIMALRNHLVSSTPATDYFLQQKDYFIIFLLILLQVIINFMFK
Chain of UniProt O00567 (O00567 whole entry, looked up): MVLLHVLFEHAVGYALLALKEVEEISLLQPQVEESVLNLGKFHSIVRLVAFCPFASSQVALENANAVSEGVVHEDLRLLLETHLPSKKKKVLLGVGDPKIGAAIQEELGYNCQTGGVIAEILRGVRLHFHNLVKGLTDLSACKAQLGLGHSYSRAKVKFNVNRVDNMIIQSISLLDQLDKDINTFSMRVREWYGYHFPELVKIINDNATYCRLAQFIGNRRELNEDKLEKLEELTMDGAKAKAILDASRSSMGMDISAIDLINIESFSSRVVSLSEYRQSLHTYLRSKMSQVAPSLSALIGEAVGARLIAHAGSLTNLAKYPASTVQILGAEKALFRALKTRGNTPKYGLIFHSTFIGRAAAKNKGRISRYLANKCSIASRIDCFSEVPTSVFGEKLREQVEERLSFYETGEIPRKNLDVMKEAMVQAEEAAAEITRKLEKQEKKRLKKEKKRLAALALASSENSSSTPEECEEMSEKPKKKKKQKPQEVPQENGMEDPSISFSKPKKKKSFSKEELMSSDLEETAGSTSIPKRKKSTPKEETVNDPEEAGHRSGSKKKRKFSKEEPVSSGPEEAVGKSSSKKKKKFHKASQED
Chain of UniProt Q8TEM1 (Q8TEM1 whole entry, looked up): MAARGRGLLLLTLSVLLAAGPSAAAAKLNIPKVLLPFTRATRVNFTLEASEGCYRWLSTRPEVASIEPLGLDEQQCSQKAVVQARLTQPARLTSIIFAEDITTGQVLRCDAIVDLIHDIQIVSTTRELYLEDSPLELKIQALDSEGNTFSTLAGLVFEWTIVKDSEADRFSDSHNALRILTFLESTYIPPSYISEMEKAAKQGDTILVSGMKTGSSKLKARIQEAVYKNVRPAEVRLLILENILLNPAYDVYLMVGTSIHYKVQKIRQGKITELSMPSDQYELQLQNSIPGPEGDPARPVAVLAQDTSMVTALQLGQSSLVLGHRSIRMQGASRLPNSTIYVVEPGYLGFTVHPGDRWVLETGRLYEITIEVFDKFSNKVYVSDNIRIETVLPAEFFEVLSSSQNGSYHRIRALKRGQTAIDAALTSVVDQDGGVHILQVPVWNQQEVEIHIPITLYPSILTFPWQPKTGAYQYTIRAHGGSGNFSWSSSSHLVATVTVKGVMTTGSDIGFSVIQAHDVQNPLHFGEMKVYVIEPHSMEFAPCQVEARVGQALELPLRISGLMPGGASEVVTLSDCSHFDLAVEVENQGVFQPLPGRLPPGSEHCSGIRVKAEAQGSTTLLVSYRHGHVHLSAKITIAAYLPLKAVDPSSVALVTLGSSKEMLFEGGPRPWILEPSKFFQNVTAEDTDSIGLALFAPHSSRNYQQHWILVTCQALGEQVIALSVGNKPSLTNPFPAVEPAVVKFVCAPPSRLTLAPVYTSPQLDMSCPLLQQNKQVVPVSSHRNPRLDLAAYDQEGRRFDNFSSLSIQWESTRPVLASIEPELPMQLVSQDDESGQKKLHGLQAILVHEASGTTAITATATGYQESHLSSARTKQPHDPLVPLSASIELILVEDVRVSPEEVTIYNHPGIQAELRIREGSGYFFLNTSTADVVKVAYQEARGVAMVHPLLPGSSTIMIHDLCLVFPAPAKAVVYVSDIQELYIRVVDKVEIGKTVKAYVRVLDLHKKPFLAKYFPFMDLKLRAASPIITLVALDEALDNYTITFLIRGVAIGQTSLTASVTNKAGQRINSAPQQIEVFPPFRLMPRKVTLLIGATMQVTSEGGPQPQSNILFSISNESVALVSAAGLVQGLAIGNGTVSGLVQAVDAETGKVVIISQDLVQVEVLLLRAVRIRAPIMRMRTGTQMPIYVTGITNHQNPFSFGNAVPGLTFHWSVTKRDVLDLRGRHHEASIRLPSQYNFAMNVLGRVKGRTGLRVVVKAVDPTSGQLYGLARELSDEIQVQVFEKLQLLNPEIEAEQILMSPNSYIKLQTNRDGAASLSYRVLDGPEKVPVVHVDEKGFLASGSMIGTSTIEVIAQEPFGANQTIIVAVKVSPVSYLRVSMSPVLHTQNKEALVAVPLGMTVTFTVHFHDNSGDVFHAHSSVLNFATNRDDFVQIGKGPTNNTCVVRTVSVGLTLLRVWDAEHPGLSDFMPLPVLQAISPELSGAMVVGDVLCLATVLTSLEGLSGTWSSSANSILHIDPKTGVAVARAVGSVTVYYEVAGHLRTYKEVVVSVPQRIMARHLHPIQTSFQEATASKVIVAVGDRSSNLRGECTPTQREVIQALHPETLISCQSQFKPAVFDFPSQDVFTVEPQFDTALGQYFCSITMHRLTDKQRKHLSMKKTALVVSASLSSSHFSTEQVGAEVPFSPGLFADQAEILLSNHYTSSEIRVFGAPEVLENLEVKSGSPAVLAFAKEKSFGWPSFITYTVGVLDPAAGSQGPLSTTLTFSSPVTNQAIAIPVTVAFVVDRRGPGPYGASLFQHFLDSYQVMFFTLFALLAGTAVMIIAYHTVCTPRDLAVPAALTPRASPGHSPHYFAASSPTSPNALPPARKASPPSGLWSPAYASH
Chain of UniProt P49116 (P49116 whole entry, looked up): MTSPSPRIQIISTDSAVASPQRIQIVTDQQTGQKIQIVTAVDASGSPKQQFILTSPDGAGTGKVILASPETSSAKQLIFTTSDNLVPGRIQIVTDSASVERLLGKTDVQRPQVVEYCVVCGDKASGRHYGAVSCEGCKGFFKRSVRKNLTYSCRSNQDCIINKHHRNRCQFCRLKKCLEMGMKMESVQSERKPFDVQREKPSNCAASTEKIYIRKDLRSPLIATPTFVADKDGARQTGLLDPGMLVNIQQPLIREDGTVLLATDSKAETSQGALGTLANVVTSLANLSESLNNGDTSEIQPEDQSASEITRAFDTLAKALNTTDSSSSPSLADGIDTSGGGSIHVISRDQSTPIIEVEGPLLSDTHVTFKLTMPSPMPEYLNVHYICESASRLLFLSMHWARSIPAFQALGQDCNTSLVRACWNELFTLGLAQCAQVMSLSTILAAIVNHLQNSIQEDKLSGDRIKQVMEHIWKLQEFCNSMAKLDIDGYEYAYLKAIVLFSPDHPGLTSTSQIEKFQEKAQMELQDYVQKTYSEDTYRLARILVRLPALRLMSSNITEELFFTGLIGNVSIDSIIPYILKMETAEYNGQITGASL

Target | log2 fold change (erlotinib) | log2 fold change [1] | log2 fold change [2] | log2 fold change [3] | log2 fold change [4] | log2 fold change [5] | log2 fold change [6] | log2 fold change [7] | log2 fold change [8] | log2 fold change [9] | log2 fold change (IRAK-1-4 Inhibitor I) | log2 fold change (ibrutinib) | log2 fold change [10] | log2 fold change (ralimetinib) | log2 fold change [11] | log2 fold change [12] | log2 fold change [13] | log2 fold change (pinometostat) | log2 fold change [14] | log2 fold change [15]
NIPSNAP2 (UniProt O75323) | 0.024 | 0.065 | 0.076 | 0.106 | 0.044 | -0.079 | 0.071 | 0.041 | 0.01 | 0.007 | 0.018 | 0.115 | -0.084 | -0.054 | 0.049 | 0.014 | -0.015 | -0.034 | 0.002 | 0.031
MRPS2 (UniProt Q9Y399) | 0.004 | -0.064 | -0.083 | 0.052 | 0.093 | 0.01 | 0.083 | -0.033 | -0.01 | -0.112 | -0.043 | 0.109 | -0.011 | -0.02 | -0.035 | -0.03 | 0.08 | 0.002 | 0.002 | -0.079
NFE2 (UniProt Q16621) | 0.009 | 0.005 | -0.025 | -0.001 | -0.002 | 0.158 | -0.012 | -0.009 | -0.02 | -0.019 | 0.053 | -0.039 | 0.016 | -0.06 | 0.01 | -0.119 | 0.184 | -0.001 | 0.037 | -0.285 (active)
NOP56 (UniProt O00567) | -0.093 | -0.012 | -0.676 (active) | 0.087 | -0.232 | 0.045 | -0.164 | -0.109 | -0.111 | -0.15 | -0.03 | 0.025 | 0.015 | 0.082 | 0.108 | 0.202 | 0.234 | 0.198 | 0.086 | 0.187
MRPS16 (UniProt Q9Y3D3) | -0.126 | 0 | -0.025 | 0.159 | 0.014 | 0.079 | 0.117 | 0.044 | -0.085 | -0.097 | -0.082 | 0.02 | -0.047 | -0.008 | -0.034 | -0.19 | 0.015 | 0.021 | 0 | -0.126
OPA1 isoform 2 (UniProt O60313) | 0.041 | 0.081 | 0.031 | -0.021 | 0.07 | 0.01 | 0.126 | 0.027 | -0.006 | 0.078 | -0.008 | -0.009 | -0.05 | 0.043 | -0.201 | -0.375 (active) | 0.004 | 0.03 | -0.006 | 0.1
MOV10 (UniProt Q9HCE1) | -0.103 | -0.062 | -0.242 | 0.026 | -0.002 | 0.049 | -0.049 | -0.054 | 0.04 | -0.158 | -0.135 | 0.002 | 0.069 | 0.12 | 0.082 | 0.02 | 0.033 | 0.163 | -0.052 | -0.305
NCL (UniProt P19338) | -0.154 | -0.231 | -0.723 | -0.012 | -0.109 | -0.017 | -0.112 | 0.061 | 0.037 | -0.148 | -0.144 | 0.034 | 0.118 | 0.166 | 0.119 | 0.07 | 0.121 | 0.4 | 0.039 | -0.891 (active)
NDUFA6 (UniProt P56556) | 0.014 | 0.133 | 0.11 | -0.015 | -0.045 | 0.002 | 0.104 | 0.042 | -0.031 | -0.008 | -0.004 | -0.031 | -0.092 | -0.046 | -0.214 | -0.05 | -0.045 | -0.083 | -0.03 | 0.175
MT-ND4 (UniProt P03905) | 0.152 | -0.077 | 0.053 | -0.028 | -0.026 | 0.044 | -0.009 | 0.078 | -0.007 | -0.036 | -0.005 | -0.092 | -0.236 | -0.06 | -0.094 | -0.124 | -0.054 | -0.135 | -0.065 | 0.056
NUP210 (UniProt Q8TEM1) | 0.021 | 0.004 | 0.06 | -0.004 | 0.011 | 0.015 | -0.018 | -0.186 | -0.009 | 0.012 | 0.005 | -0.025 | -0.038 | -0.069 | -0.176 | -0.52 (active) | -0.007 | 0.001 | 0.026 | 0.047
OXA1L (UniProt Q15070) | -0.014 | 0.029 | -0.005 | 0.012 | 0.01 | 0.021 | 0.006 | -0.029 | 0.012 | 0.043 | 0.05 | 0.011 | 0.03 | -0.037 | 0.006 | -0.209 | -0.004 | 0 | 0.016 | -0.018
OXR1 (UniProt Q8N573) | 0.029 | 0.067 | 0.011 | 0.002 | 0.023 | 0.007 | -0.043 | -0.062 | -0.03 | 0.056 | 0.048 | 0.016 | -0.002 | -0.019 | -0.035 | -0.077 | -0.004 | 0.023 | -0.008 | 0.009
PAFAH1B2 (UniProt P68402) | 0.195 | -0.088 | 0.134 | -0.016 | -0.036 | -0.034 | 0.068 | 0.027 | 0.128 | 0.047 | 0.013 | 0.017 | -0.016 | 0.038 | -0.436 (active) | 0.012 | -0.033 | 0.016 | 0.027 | 0.005
NR2C2 isoform 2 (UniProt P49116) | -0.001 | -0.067 | -0.011 | 0.006 | 0.019 | -0.039 | -0.003 | -0.091 | 0.074 | 0.007 | 0.004 | 0.022 | -0.062 | -0.064 | -0.048 | -0.004 | 0.058 | 0.014 | 0.045 | -0.215
OSBPL8 (UniProt Q9BZF1) | 0.243 | 0.156 | -0.212 | 0.021 | 0.005 | -0.028 | 0.077 | -0.005 | -0.048 | -0.085 | -0.148 | -0.042 | -0.204 | 0.199 | -0.019 | -0.378 | 0.046 | 0.201 | -0.076 | 0.045
